The campaign covered roughly 310,000 compounds. About 14,000 (4.5%) showed an effect of 50% or more. The effect is printed as a negative number. Shown is part of a subset that was picked to be rich in strong results.
The compounds below were run against human ether-à-go-go-related gene (hERG) potassium channel (human, UniProt Q12809) (assay: primary screen, population patch clamp on CHO cells stably expressing hERG; higher = less effect of the substance).
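Further: peak tail current of the secondary pulse compared with the same well before compound.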

human ether-à-go-go-related gene (hERG) potassium channel, sequence (Q12809 whole entry, looked up): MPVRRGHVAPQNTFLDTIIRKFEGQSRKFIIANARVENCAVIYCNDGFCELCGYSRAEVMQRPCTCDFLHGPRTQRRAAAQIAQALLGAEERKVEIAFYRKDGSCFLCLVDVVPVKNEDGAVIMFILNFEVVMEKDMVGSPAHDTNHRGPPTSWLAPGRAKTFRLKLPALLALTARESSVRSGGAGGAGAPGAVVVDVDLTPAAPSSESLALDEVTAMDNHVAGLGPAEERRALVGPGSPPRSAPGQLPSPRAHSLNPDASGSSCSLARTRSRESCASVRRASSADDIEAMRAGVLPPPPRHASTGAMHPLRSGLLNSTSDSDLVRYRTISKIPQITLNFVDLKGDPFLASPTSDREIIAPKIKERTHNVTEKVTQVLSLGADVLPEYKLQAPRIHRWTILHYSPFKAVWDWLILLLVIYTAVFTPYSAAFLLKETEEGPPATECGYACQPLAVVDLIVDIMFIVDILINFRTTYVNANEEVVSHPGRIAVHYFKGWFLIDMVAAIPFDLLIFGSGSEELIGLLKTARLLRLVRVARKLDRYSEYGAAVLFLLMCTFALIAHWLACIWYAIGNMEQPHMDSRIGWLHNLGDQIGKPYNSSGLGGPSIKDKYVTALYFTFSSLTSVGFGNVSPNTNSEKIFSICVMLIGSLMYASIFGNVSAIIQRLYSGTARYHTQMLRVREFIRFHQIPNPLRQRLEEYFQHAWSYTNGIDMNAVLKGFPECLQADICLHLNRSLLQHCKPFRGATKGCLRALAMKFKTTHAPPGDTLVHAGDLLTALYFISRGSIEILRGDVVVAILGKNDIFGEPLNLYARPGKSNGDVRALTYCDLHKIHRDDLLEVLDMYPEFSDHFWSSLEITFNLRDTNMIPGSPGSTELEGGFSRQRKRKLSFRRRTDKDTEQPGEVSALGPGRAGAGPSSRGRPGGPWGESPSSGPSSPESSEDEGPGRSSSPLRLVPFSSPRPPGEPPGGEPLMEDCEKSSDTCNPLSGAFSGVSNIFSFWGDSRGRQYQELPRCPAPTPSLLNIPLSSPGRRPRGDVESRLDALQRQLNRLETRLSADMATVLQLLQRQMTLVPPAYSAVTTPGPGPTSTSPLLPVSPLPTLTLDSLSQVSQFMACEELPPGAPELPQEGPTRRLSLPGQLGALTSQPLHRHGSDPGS

Compared with CCCCn1c(O)c(/C=C/C=C/C=Nc2ccccc2)sc1=S, Cc1oc(-c2cccc3ccccc23)nc1CN1CCC[C@H]1CO is lower in “hERG current change (%, negative = inhibition) at 10uM” value: 31% for the first, -12.2% for the second.

Going from O=C(Nc1ccc(Cl)c(C(F)(F)F)c1)C(=O)N1CCCCC1 to Cc1cc(C)n(-c2ccc(NC(=O)C3CCN(Cc4ccc(C)o4)CC3)cc2)n1, the “hERG current change (%, negative = inhibition) at 10uM” value falls from -1.61% to -16.6%.

Going from CC(Oc1ccc(Br)cc1)C(=O)NCC(C)(C)N1CCOCC1 (centres unmarked) to Cc1c(NC(=O)C(C)OC(=O)CNC(=O)c2ccc(C(C)(C)C)cc2)c(=O)n(-c2ccccc2)n1C (centres unmarked), the “hERG current change (%, negative = inhibition) at 10uM” value rises from -26% to 13.2%.

Going from COC(=O)c1ccccc1NC(=O)c1ccc(COc2ccc(C)c(C)c2)o1 to CCOC(=O)c1nc(Nc2ccc(C(=O)OC)cc2)c2ccccc2n1, the “hERG current change (%, negative = inhibition) at 10uM” value falls from 11.9% to 0.323%.

Going from COC(=O)C1=C(c2c(C)noc2C)C[C@@H]2CC[C@H]1N2C(=O)NCCO to COC(=O)CSc1nsc(SCC(=O)OC)c1C#N, the “hERG current change (%, negative = inhibition) at 10uM” value falls from 20% to 5.34%.

First: Cc1nnc(N/N=C/C2CC=CCC2)[nH]c1=O (centres unmarked)
Second: COc1ccc(-c2nc(CN3CCCCC3c3cccnc3)c(C)o2)c(F)c1 (centres unmarked)
The “hERG current change (%, negative = inhibition) at 10uM” value of the first is higher: 7.06% for the first, -35.9% for the second.

Compared with CC(C)C(NS(=O)(=O)c1cccc2nsnc12)C(=O)NCc1ccc2c(c1)OCO2 (centres unmarked), CCOC(=O)CSc1nc(-c2ccc3c(c2)OCO3)ccc1C#N is higher in “hERG current change (%, negative = inhibition) at 10uM” value: -18.7% for the first, 7.3% for the second.

First: CC(=O)CSc1nsc(SCC(C)=O)c1C#N
Second: CCOC(=O)CSc1nsc(SCC(=O)OCC)c1C#N
The “hERG current change (%, negative = inhibition) at 10uM” value of the first is higher: 17.2% for the first, -55.7% for the second.

First: CCOC(=O)CC(=O)CSc1nc(-c2cccnc2)ccc1C#N
Second: CCOC(=O)CSc1nc(-c2ccncc2)ccc1C#N
The “hERG current change (%, negative = inhibition) at 10uM” value of the first is higher: 17.5% for the first, -61.6% for the second.

Going from CC1CCc2c(sc3nc4n(c(=O)c23)CCS4)C1 (centres unmarked) to Cn1ccnc1C1CCCCN1Cc1nc(-c2ccc3c(c2)OCO3)no1 (centres unmarked), the “hERG current change (%, negative = inhibition) at 10uM” value rises from -10.3% to -7.65%.

Compared with COc1ccc(-c2nc3ccccc3n2OCC(=O)O)cc1, COc1ccc(-c2nc(CS(=O)CC(=O)NCc3ccccn3)c(C)o2)cc1 (centres unmarked) is lower in “hERG current change (%, negative = inhibition) at 10uM” value: 18.5% for the first, 6.44% for the second.

First: CCCCCC(=O)NC(=S)Nc1ccc(NC(=O)c2ccco2)cc1
Second: CC1(C)Cc2c(sc(NC(=O)c3ccc(Br)o3)c2C#N)CO1
The “hERG current change (%, negative = inhibition) at 10uM” value of the first is lower: 2.58% for the first, 16.6% for the second.

Going from Fc1cccc(Cc2noc(CN3CCCCC3CCc3ccccn3)n2)c1 (centres unmarked) to Clc1ccccc1Cc1noc(CN2CCCCC2CCc2ccccn2)n1 (centres unmarked), the “hERG current change (%, negative = inhibition) at 10uM” value falls from 0.789% to -29.4%.

Compared with c1ccc(CCC2CCCCN2Cc2nc(-c3ccc4c(c3)OCO4)no2)nc1 (centres unmarked), Cc1oc(-c2cccc(F)c2)nc1CN1CCCCC1CCc1ccccn1 (centres unmarked) is lower in “hERG current change (%, negative = inhibition) at 10uM” value: -55.7% for the first, -91.5% for the second.

With COc1ccc(-c2nc(CN3CCCCC3CCc3ccccn3)c(C)o2)cc1 (centres unmarked) the “hERG current change (%, negative = inhibition) at 10uM” value was -90.7%.

Source: paper PMC4336329 (PLoS ONE, 2015)
